Screens as filed in PubChem BioAssay.
MARV entry inh = inhibitors of Marburg virus binding or cell entry | Marburg virus pseudotyped entry inhibition, cell reporter | Potency, µM (doses to about 37.8 µM), for the others: top-dose activity change, negative = inhibition, hits mostly inhibitors | 1.8% of 300,000 active | AID 540276; calls by dose curve; tested in HEK293 cells; further: potency means the concentration at half of the fitted maximal effect
LASV entry inh = blocks Lassa virus binding to or entry into cells; Lassa virus pseudotype entry inhibition, cell reporter; Potency, µM (titrated, usually from 37.9 µM), without a hit: at the top dose activity change, negative = inhibition, hits mostly inhibitors; 1.2% of 300,000 active; calls by dose curve; tested in HEK293 cells; further: potency means the concentration at half of the fitted maximal effect; nearly all actives have a fitted effect of over 50% in size
HCMV inh = inhibitors of human cytomegalovirus. HFF cells, HCMV-luciferase reporter, 72 h; stronger effect = lower value. 4.5% of 410,000 active. AID 1259415. activity change, negative = inhibition, % at 57.5 µM; in the data active means activity change below about -60%; inconclusive means no clear call, values can overlap the other calls; inactive means above about -39%
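Luciferase read-out from HCMV-luciferase-infected HFFs (MOI 1 PFU/cell) 72 h post infection at 37C; compounds added after 16 h cell attachment; activity normalized between buffer-only basal and Salinomycin (10uM) inhibitor controls.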
FMDV antiviral = antivirals against foot and mouth disease virus. FMDV antiviral cell-based qHTS. Potency, µM (top dose mostly 57.9 µM), inactives show at the top dose activity change, negative = inhibition, most hits filed as inhibitors. 1.2% of 410,000 active; calls by dose curve; tested in HEK293T cells; further: read-out not given here; potency means the concentration at half of the fitted maximal effect; nearly all actives have a fitted effect of over 45% in size
The depositor's hits bear a star; ? = inconclusive; / = no result given; [ ] = another dose, or the depositor's remark. Hits are enriched below; roughly 6.2% of the tested compounds scored in any of these assays. On the % scale 0 is the no-effect control and ±100 the full control effect.

SMILES | MARV entry inh | LASV entry inh | HCMV inh | FMDV antiviral
COc1ccc(S(=O)(=O)N2CCOC23CCN(S(=O)(=O)c2cc(C)ccc2C)CC3)cc1 | -10% | 2% | 17 | 7%
CCCSc1nnc(NC(=O)Nc2ccccc2)s1 | -23% | 12% | -99* | 6%
COc1ccccc1NC(=O)c1sc2nc3c(cc2c1N)CN(Cc1ccccc1)CC3 | 6%[46.1 µM] | 5%[46.1 µM] | 0 | ?
COc1cc(NCCCCC(C)N)c2nccc(C)c2c1 (centres undefined) | / | / | -71* | -24%
Cc1nc(N2CCCCC2)c2c(C)c(C(=O)Nc3ccc4c(c3)OCCO4)sc2n1 | / | / | -61* | 0%
CC1(C)CC(=O)C(C=NC2CCCCC2)=C(O)C1 | -6% | 15% | ? | 21%
Cc1nnc(SCC(=O)N/N=C/c2ccc(-c3ccc(C)c(Cl)c3)o2)s1 | -25% | ? | -65* | -24%
O=C(Nc1nc(COc2ccccc2)cs1)C12CC3CC(CC(C3)C1)C2 | -5% | -5% | -84* | -10%
COCCOC(=O)c1[nH]c2c(c1C)C(=O)CC(c1cccs1)C2 (centres undefined) | / | / | 0 | -27%
Nc1nc2n(n1)C(c1ccco1)CC(c1ccc(F)cc1)N2 (centres undefined) | / | / | -5 | -12%
CCCNCc1cc(OC)c(OCc2ccccc2)cc1Br | 11µM* | -18%[46.1 µM] | -24 | 3%
CCc1ccc(N2NC(=O)/C(=C/C=C/c3ccco3)C2=O)cc1 | -18% | -25% | 6 | -2%
COc1cc(NC(=O)C2CC(c3c(F)cccc3Cl)=NO2)cc(OC)c1OC (centres undefined) | ? | -14%[46.1 µM] | -27 | 25µM*
COc1ccc(C(C(=O)NC2CCCCC2)N(C(=O)CCl)c2ccc(Cl)cc2)cc1 (centres undefined) | ? | ? | -101* | 16µM*
O=C(Cn1c(NCCO)nc2ccccc21)NCCc1ccc(F)cc1 | ? | 2% | 12 | 0%
COc1ccc2oc(=O)c(C(=O)NCc3ccccc3)cc2c1 | -6%[46.1 µM] | 25%[46.1 µM] | -13 | 2%
COc1ccc(C(C[N+](=O)[O-])c2c(C)[nH]n(-c3ccccc3)c2=O)cc1 (centres undefined) | -10%[46.1 µM] | 4% | -103* | -1%
Cc1ccc(C#N)c(SCc2nnc(-c3ccc(Cl)cc3)o2)n1 | 2.1µM* | ? | -91* | 20µM*
Cc1ccc(C)c(NC(=O)c2nc(-c3ccccc3)n(-c3ccccc3)n2)c1 | -26% | -30% | -22 | ?
Cc1ccc(NCc2ccc(O)c3ncccc23)cc1C | ? | ? | -79* | -9%
CC(C)OC(=O)CC1C(=O)NCCN1C(=S)NC(=O)c1ccccc1Cl (centres undefined) | -4%[46.1 µM] | -5%[46.1 µM] | -35 | -8%
Cc1cccc(NC(=O)c2cc(S(=O)(=O)N3CCN(c4ccccc4F)CC3)ccc2F)c1C | / | 28%[46.1 µM] | -8 | -17%
CCc1nc(N2CCCC2)c(C#N)c2c1CCCC2 | 12% | 18% | -80* | -9%
O=C(COC(=O)CN1C(=O)NC2(CCCC2)C1=O)Nc1ccc(C(F)(F)F)cc1[N+](=O)[O-] | -11%[46.1 µM] | 1% | -20 | -9%
CC(C)C(O)(C(=O)NNc1ccccc1)C(C)C | 15% | -1% | 25 | 5%
SMILES | MARV entry inh | LASV entry inh | HCMV inh | FMDV antiviral
Cc1ccccc1NC(=O)CC1SC(=NC2CCCCC2)NC1=O (centres undefined) | 0% | 4% | -24 | -23%
COC(=O)c1ccccc1NC(=O)CN1CCN(C23CC4CC(CC(C4)C2)C3)CC1 | 5.8µM* | ? | -16 | -15%
COc1ccc(S(=O)(=O)N(C)C[C@H]2Oc3c(NC(=O)C4CC4)cccc3C(=O)N([C@H](C)CO)C[C@@H]2C)cc1 | / | / | 10 | 28%
Cc1ccccc1OCC(O)CN(Cc1ccccc1O)C1CCCCC1 (centres undefined) | 11µM* | -16%[46.1 µM] | ? | 24%
CCCSc1ccc([C@@H]2[C@@H]3C(=O)N(C)C(=O)[C@@H]3[C@]3(C(=O)OC)CCCCN23)cc1OC | / | / | 5 | -26%
COc1ccccc1NS(=O)(=O)c1cc(NC(=O)C(C)C)ccc1N1CCCCC1 | 0.79µM* | ? | -38 | 55%
C/C(=N\NC(=O)c1ccc(NS(=O)(=O)c2cccs2)cc1)c1cccs1 | 3%[46.1 µM] | 18% | -83* | 21%
Cc1ccc(OCc2nnc(SCc3nc4ccccc4[nH]3)n2Cc2ccco2)cc1 | ? | ? | -69* | ?
Cc1ccc(-n2c3c(cc(C(=O)Nc4ccccc4C(N)=O)c2=O)C(=O)CC(C)(C)C3)cc1 | 1%[46.1 µM] | 28%[46.1 µM] | -11 | -2%
CSc1ccc(S(=O)(=O)N2CCC(C(=O)NCCN3CCOCC3)CC2)cc1 | ? | -3% | 21 | 11%
Cc1onc(-c2c(F)cccc2Cl)c1C(=O)O/N=C(\N)c1ccc([N+](=O)[O-])o1 | -2%[46.1 µM] | -1% | -62* | 49%
N#Cc1cc2c(nc1SCC(=O)Nc1cccc(C(F)(F)F)c1)C1CCN2CC1 | -9%[46.1 µM] | -36%[46.1 µM] | ? | 2%
O=C(NCc1ccc2c(c1)OCO2)c1ccc(CSCc2ccccc2Cl)o1 | 23% | 10% | 10 | -24%
C=CCn1c(N)c(C(=O)NCC2CCCO2)sc1=S (centres undefined) | -2% | 18% | -62* | -16%
CCN(CC)c1ccc(NC(=O)c2sc3nc(-c4ccccc4)cn3c2C)cc1 | / | ? | -25 | -26%
CC1CCN(c2ccc(C(=O)NCc3ccco3)cc2[N+](=O)[O-])CC1 | ? | 6.5µM* | -21 | 3%
Cc1c(C(=O)NNC(=O)c2ccccc2O)oc2ccc(Br)cc12 | -4% | ? | 7 | 34%
CS(=O)(=O)c1nc(-c2ccccc2)cc(C(F)(F)F)n1 | 6.3µM* | ? | -98* | 7.9µM*
COc1ccc2nc(N=Nc3ccc(O)c4ccccc34)sc2c1 | ? | ? | -76* | 0%
NCC(=O)Nc1ccc(Cl)cc1C(=O)c1ccc[nH]1 | / | / | -66* | -3%
CC[n+]1ccc(/C=C/c2c[nH]c3ccccc23)cc1 | / | / | -94* | ?
CC(C(=O)NCCN1CCOCC1)(c1ccccc1)c1ccccc1 | ? | ? | -28 | -10%
CC(=O)c1c(C)nc2ccccn12 | 0% | / | -30 | -2%
Nc1ccc(N=Nc2ccccc2)cc1[N+](=O)[O-] | ? | 0%[46.1 µM] | 21 | 28%
CN(C(=O)c1cnc(N2CCN(c3ncccn3)CC2)c2ccccc12)c1ccc(Cl)cc1 | ? | ? | ? | 20µM*
Cc1sc(NC(=O)c2ccco2)c(C(c2cccnc2)N2CCN(c3ccc(F)cc3)CC2)c1C (centres undefined) | / | / | -100* | ?
OC(COC(c1ccc(Cl)cc1)c1ccc(Cl)cc1)CN1CCCC1 (centres undefined) | ? | ? | 28 | -16%
COCCN=C1NN=C(c2cc(C)n(CC3CCCO3)c2C)CS1 (centres undefined) | 5%[46.1 µM] | / | 30 | -30%
